# Results taken from PubChem BioAssay AID709 (SRMLSC, 2007).
# Screen size: about 65,000 compounds; about 3,600 (5.5%) were called active. This is one part of a sample in which actives are shown more often than they occur.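 The calls were made as follows: active = at 10 µM, mean starting fluorescence two-fold or more over control wells; inactive = the rest.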
# Assay: intrinsic fluorescence of library compounds, ex339/em460 – biochemical, MLSMR library, data from DPM-DC assay, artefact control, profiling panel (AID 709);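 also: signal is the first read of a kinetic run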
# Conditions: compound autofluorescence, ex339/em460 nm, NADH buffer; at 10 µM; active compounds read high; 1 = no-compound wells, NADH background
row,SMILES,fluorescence fold increase
1,CCOC(=O)C1CCN(C(=O)CSc2cc(=O)n(C)c3ccccc23)CC1,1.32 (inactive)
2,O=C(Nc1cccc(OCC(=O)N2CCOCC2)c1)C1CCCCC1,1.05 (inactive)
3,Cc1ccc(NC(=O)CCN2CCc3ccccc3C2)cc1,1.02 (inactive)
4,CS(=O)(=O)N(CC(=O)NCc1ccco1)c1ccc2c(c1)OCO2,1.14 (inactive)
5,Cc1cc2cc(CN(Cc3cccs3)Cc3nnnn3CC3CCCO3)c(=O)[nH]c2cc1C (centres undefined),1.42 (inactive)
6,COc1ccc(CSc2nc(N3CCOCC3)c3c(c2C#N)CC(C)(C)OC3)cc1,1.08 (inactive)
7,O=C(CS(=O)(=O)Cc1ccccc1)NCC1CCCO1 (centres undefined),1.1 (inactive)
8,Cc1ccc(C(C)C)c(OCc2nnc(SCC(=O)Nc3nccs3)n2C)c1,1.13 (inactive)
9,Cc1nnc(SCC(=O)NCc2ccccc2)s1,1.06 (inactive)
10,CCOc1cccc(NC(=O)C2CCCN(S(=O)(=O)c3ccc(OC)cc3)C2)c1 (centres undefined),1.02 (inactive)
11,Cn1c(=NC(=O)c2ccco2)sc2cccc(F)c21,1.85 (inactive)
12,O=C(NC12CC3CC(CC(C3)C1)C2)N1CCCC(CO)C1 (centres undefined),1.11 (inactive)
13,CCCC(=O)N(CCc1ccccc1)Cc1nc2ccccc2c(=O)[nH]1,1.13 (inactive)
14,CCN1CCN(Cc2c(O)ccc3c(=O)c(-c4ccc(OC)c(OC)c4)c(C(F)(F)F)oc23)CC1,1.18 (inactive)
15,O=C(Cn1c(-c2ccccn2)nc2ccccc21)NCCN1CCOCC1,1.39 (inactive)
16,C=CCn1c(N)c(S(=O)(=O)c2cccs2)c2nc3ccccc3nc21,3.9 (active)
17,Cc1cccn2c(=O)c3cc(C(=O)N4COCC4(C)C)n(C)c3nc12,4.96 (active)
18,Cc1ccc(S(=O)(=O)NCC(=O)N(CC(=O)NC2CCCCC2)Cc2ccco2)cc1,1 (inactive)
19,COc1ccc(C2CC(c3ccc(C)cc3)Nc3ncnn32)cc1 (centres undefined),1.03 (inactive)
20,CS(=O)(=O)NCc1ccc(C(=O)NCc2ccccc2)cc1,1.04 (inactive)
21,CCOC(=O)CCc1c(C)c2ccc(OCc3nn[nH]n3)c(C)c2oc1=O,3.81 (active)
22,CCOC(=O)c1cc(NC(=O)SCC(=O)O)c(C)nc1C,1.15 (inactive)
23,Brc1cnc(N2CCCC2)nc1N1CCCCC1,1.08 (inactive)
24,Cc1ccc(C(CC(=O)O)Nc2nc(N3CCCCC3)nc(N3CCCCC3)n2)cc1 (centres undefined),1.14 (inactive)
25,N#C/C=C1\Sc2ccccc2C(=O)N1CC(=O)N1CCN(S(=O)(=O)c2ccccc2)CC1,1.1 (inactive)
26,CCOc1ccc(N(CC(=O)OC)S(=O)(=O)c2c(C)noc2C)cc1,1.1 (inactive)
27,CCOc1ccc2[nH]c(=O)c(C(c3nnnn3CCOC)N3CCOCC3)cc2c1 (centres undefined),5.03 (active)
28,O=C(NCCC1=CCCCC1)C1CCN(Cc2cnn(-c3ccccc3)c2-n2cccc2)CC1,1.16 (inactive)
29,COc1ccc(-c2noc(COc3ccc(Cl)c(C)c3)n2)cc1,1.02 (inactive)
